# Assay outcomes: PubChem BioAssay, University of Kansas High Throughput Screening Laboratory
# Compounds with a hit are over-represented: about 3.6% of the library has one in this group of screens.
# mHTT-CaM PPI inh: mutant huntingtin-calmodulin interaction inhibitors – biochemical, AlphaScreen, primary screen. P42858. AlphaScreen His-mHTT/GST-CaM binding, luminescence. inhibition, % at 15 µM. 190,000 compounds, 3.6% hits. AID 1671202, 2021;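 further: 0% = both proteins with DMSO and 100% = one protein alone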
# Pf apPOL block: Pf-apPOL inhibitors, biochemical, fluorescence; Plasmodium falciparum apicoplast DNA polymerase (apPOL); Recombinant Pf-apPOL, molecular beacon fluorescence, 1.5 h; inhibition, % at 10 µM; 210,000 compounds, 0.25% hits
# * marks the source's active call; other numbers are inactive results; i = inactive; · = not tested or not shown; ! = not active in a repeat. No stated cut-off is given here; in the data, active means inhibition above about 50%; inactive means the rest.
SMILES,mHTT-CaM PPI inh,Pf apPOL block
CCc1ccc(-c2nc3cc(NC(=O)COc4ccc(OC)cc4)ccc3o2)cc1,6,6
Cc1cc(Cl)ccc1NC(=O)CN(C)S(=O)(=O)c1ccc(Br)cc1,1,-12
CCCCCCN1C[C@@H](n2cc(C3CC3)nn2)[C@H](O)C[C@@H]1c1ccc(Cl)cc1,23,1
O=C1NC(=Nc2ccccc2)S/C1=C/c1cccc(O)c1,25,-2
COc1ccc(CNC(=O)N2CCCC(c3nnc(-c4cccs4)o3)C2)cc1 (stereo unspecified),6,-8
CCC/C=C/c1ccc(CN2C(C)C(=O)N(Cc3cn(Cc4ccco4)nn3)CCS2(=O)=O)cc1 (stereo unspecified),35,-4
O=C(COc1ccc(F)cc1)N1CCC(CCOc2ccccc2)CC1,70*,-3
CSc1nnc2c(n1)OC(/C=C/c1ccco1)Nc1ccc(Br)cc1-2 (stereo unspecified),92*,-3
COc1ccc2c(c1)CC/C(=C\c1cccn1C)C2=O,39,-7
CC1=C(C(=O)N(C)C)C(c2ccc(Br)cc2)n2c(nc3ccccc32)N1 (stereo unspecified),36,-13
Cc1ccccc1N1CCN(C(=O)c2cn3c(n2)CCCC3)CC1,30,-3
Cc1cccc(C(=O)N2N=C(C(F)(F)F)CC2(O)c2ccc(Br)cc2)c1 (stereo unspecified),72*,1
N#CCC[C@H]1CC[C@]2(CCCN(Cc3ccccc3)C2)O1,-5,-4
CCN(Cc1ccccc1)C(=O)Cn1cccc1-c1nnc(-c2ccccc2)o1,0,1
COc1cccc(C2C(C(=O)Nc3cccnc3)=C(C)Nc3ncnn32)c1OC (stereo unspecified),-9,0
COC(=O)Cn1cnc2c(-c3ccc(C)cc3)csc2c1=O,0,-15
CC(C)CCNC(=O)C1CCCN(c2nc3ccccc3o2)C1 (stereo unspecified),-14,-17
CN(C)S(=O)(=O)Oc1cc2sc(=O)oc2cc1Cl,19,-5
CC(C)C(=O)NC1CCc2[nH]c3cc(Cl)cc(Cl)c3c2C1 (stereo unspecified),68*,-2
OCCn1c(-c2ccc(I)cc2)csc1=Nc1ccccc1,66*,-2
COc1ccc(Cl)cc1NC(=O)N1CCc2c(nc3cc[nH]n3c2=O)C1,-4,0
O=C(Nc1c(C(=O)Nc2ccccc2)cnn1-c1ccccc1)c1ccccc1,11,3
O=C(CC(=O)Nc1ccccc1)Nc1ccccc1,-4,-2
Cc1cccc(C2=N[C@@H](Cc3ccccc3)CO2)c1,81*,-11
Nc1ccc2oc(-c3ccccc3Cl)cc(=O)c2c1O,15,-2
SMILES,mHTT-CaM PPI inh,Pf apPOL block
O=c1[nH]c2ccccc2n1CCCSc1cccs1,5,-1
CC1=Nc2c([nH]c3ccccc23)-c2cc(C)ccc2N1,70*,2
COc1ccc(C2/C=C\CN(C(=O)Nc3ccc(C(F)(F)F)cc3)CC(=O)N2Cc2ccc(F)cc2)cc1 (stereo unspecified),59*,-5
COc1ccc(-c2c([C@H]3[C@@H]4C=CCC[C@@]4(C)C(=O)N3Cc3ccccc3)ccc3ccccc23)cc1,58*,-5
Cc1ccc(NC(=O)N2CCn3cccc3C2C)cc1F (stereo unspecified),5,79*
CCC(=O)N1CCc2c(c(C(=O)NCc3ccc4c(c3)OCO4)nn2C)C1,30,-5
O=C(Nc1ccc2c(c1)OCCO2)C1CCCN(c2cnn(Cc3ccccc3)c(=O)c2)C1 (stereo unspecified),35,-4
N#Cc1cccc(C(=O)Cc2cccc(Oc3ccccc3)c2)c1,·,56*
O=[N+]([O-])c1ccc(-c2nc(NCc3ccco3)c3ccccc3n2)cc1,16,-3
CCC(CC)C(=O)N1CCc2c(c(C(=O)NCc3ccc(F)cc3)nn2C)C1,58*,-8
COc1ccccc1Nc1nc(-c2ccc(OC)c(OC)c2)cs1,41,-2
O=C1NC(=O)/C(=C/c2ccc(Cl)c([N+](=O)[O-])c2)S1,4,0
O=c1c2cnn(-c3ccccc3)c2nc(Cc2ccccc2)n1-c1ccccc1,1,2
CCOc1cc(C2C=C(c3cccc([N+](=O)[O-])c3)Nc3nnnn32)ccc1OC(F)F (stereo unspecified),5,9
C=CCc1cc(C=C2C(=O)c3ccccc3C2=O)cc(OCC)c1O,9,-3
CCCNC(=O)c1nc(C)n(C2CCN(C)CC2)c1C,1,-1
Cc1cccc(NC(=O)c2ccc(-c3cnc(N4CCCCC4)nc3)cc2)c1,-8,2
CS(=O)(=O)c1ccc(N2CC(c3nnc(NC(=O)c4cccs4)o3)CC2=O)cc1 (stereo unspecified),53*,0
CC1=NN(c2ccc(Cl)cc2)C(=O)C1,68*,-2
CN(C)C=C(C#N)C(=O)C1CC1,·,-23
CCOC(CNC(=O)c1ccc2c(c1)ncn2-c1cc(Cl)ccc1OC)OCC,53*,-4
COCCN1C(=O)Cc2ccccc2C1C(=O)NCc1ccccc1OC (stereo unspecified),-5,-5
CCOC(=O)Oc1ccc2c(=O)c(-c3ccccc3Cl)coc2c1,16,-3
O=C(c1ccc2ncccc2c1)N1CCc2nc3cc(-c4ccccc4)[nH]n3c(=O)c2C1,99*,96*
O=C(CCC1CCCC1)NC1(c2nc(-c3cccnc3)no2)CCCCC1,-3,-10
SMILES,mHTT-CaM PPI inh,Pf apPOL block
CCCn1c(C2CCN(S(=O)(=O)CCC)C2)nc2cccnc21 (stereo unspecified),-1,-6
O=C(Cc1ccccc1)NC1CCCCCC1,-5,-4
COc1cc(/C=C2\C(=O)ON=C2C)cc(Cl)c1OCc1ccc(F)cc1,74*,7
N#CC1=C(N)Oc2cc(O)ccc2C1c1ccc(Cl)c(Cl)c1 (stereo unspecified),100*,-6
CC1=C(C(=O)NCCCN2CCN(c3ccccc3F)CC2)C2(CCCCCC2)OC1=O,0,0
CCCc1[nH]nc(-c2ccc(C(F)(F)F)cc2)c1NC(=O)C(C)C,-3,-1
Cc1nn(-c2ccccc2)c2[nH]cc(C(=O)Nc3ccccc3[N+](=O)[O-])c(=O)c12,-18,-5
COc1ccc(Br)cc1C=C1Oc2c(ccc3c2CN(Cc2ccccn2)CO3)C1=O,100*,-197
CCCCCCN1C[C@@H](n2cc(C3CC3)nn2)[C@H](O)C[C@@H]1c1ccc(OC)cc1,36,0
CS(=O)(=O)N1CCCC(C(=O)Nc2nnc(-c3ccno3)o2)C1 (stereo unspecified),50*,2
Cc1ccc(-c2c(C(=O)NCc3ccccc3)oc(=O)c3ccccc23)cc1,-5,3
CC(=O)c1c(NCc2ccco2)oc(C)cc1=O,-3,·
